Measurements as given in the supplement of paper PMC9177965.
“And” between values parts separate entries of the source, which are not always exact repeats. Equal entries are not always repeated.

The compounds below were run on HT29 sg-Ctrl (RNF43 wildtype) (assay: cell viability activity relative to DMSO (negative = inhibition); higher = more viable cells (less growth inhibition)). Conditions: 5 µM; 96 h.
Description: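 Broad Repurposing Library primary screen at a single dose of 5 uM. HT29 sg-Ctrl and HT29 RNF43 G659fs CRISPR-edited isogenic cells were seeded at 2500 cells/well in 384-well plates in duplicate and treated for 96 h. Viability was read by CellTiter-Glo and reported as % activity relative to DMSO, with MG132 as the positive control (negative = growth inhibition).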

| Compound | cell viability activity |
| --- | --- |
| NC(=O)c1cn([C@@H]2O[C@H](CO)[C@@H](O)[C@H]2O)c2ncnc(N)c12 | -93% |
| CC(C)[C@]12O[C@H]1[C@@H]1O[C@]13[C@]1(O[C@H]1C[C@H]1C4=C(CC[C@@]13C)C(=O)OC4)[C@@H]2O | -87.8% and -92.2% |
| CCN(CC)CCO[C@H]1CC[C@@]2(C)C(=CC[C@@H]3[C@@H]2CC[C@]2(C)C(=O)CC[C@@H]32)C1 | -52.8% |
| Oc1cccc2cccnc12 | -34.8% |
| COC(=O)NC(=S)Nc1ccccc1NC(=S)NC(=O)OC | -38.9% |
| COc1cccc2c1C(=O)c1c(O)c3c(c(O)c1C2=O)C[C@@](O)(C(=O)CO)C[C@@H]3O[C@H]1C[C@H](N2CCO[C@H](OC)C2)[C@H](O)[C@H](C)O1 | -95.3% |
| C[C@@H]1CC[C@@]2(OC1)O[C@H]1C[C@H]3[C@@H]4CC=C5C[C@@H](O[C@@H]6O[C@H](CO)[C@@H](O[C@@H]7O[C@@H](C)[C@H](O)[C@@H](O)[C@H]7O)[C@H](O)[C@H]6O[C@@H]6O[C@@H](C)[C@H](O)[C@@H](O)[C@H]6O)CC[C@]5(C)[C@H]4CC[C@]3(C)[C@H]1[C@@H]2C | -63.5% |
| C/C(=C\c1csc(C)n1)[C@@H]1C[C@@H]2O[C@@H]2CCC[C@H](C)[C@H](O)[C@@H](C)C(=O)C(C)(C)[C@@H](O)CC(=O)O1 | -51.9% |
| O=C1/C(=C/c2ccccc2)C[C@@]2(O)C3Cc4ccc(O)c5c4[C@@]2(CCN3CC2CC2)[C@H]1O5 | -66% |
| COc1cc([C@@H]2c3cc4c(cc3[C@H](O)[C@H]3COC(=O)[C@H]23)OCO4)cc(OC)c1OC | -58.2% |
| COc1ccc(CCN2CCC(Nc3nc4ccccc4n3Cc3ccc(F)cc3)CC2)cc1 | -3.92% |
| C[C@H]1CCC/C=C/[C@@H]2C[C@H](O)C[C@H]2[C@H](O)/C=C/C(=O)O1 | -98.3% and -96.8% |
| O=C1C=C2C=C[C@@H]3C[C@@]2(O1)[C@H]1CCCCN31 | -6.19% |
| CC[C@@]1(O)C(=O)OCc2c1cc1n(c2=O)Cc2cc3ccccc3nc2-1 | -91.5% |
| Cn1c(COP(=O)(NCCBr)NCCBr)cnc1[N+](=O)[O-] | -27.3% |
| CCCCCCCCCCCCCCCC[n+]1ccccc1 | -79.9% |
| c1ccc2c(c1)[I+]c1ccccc1-2 | -52.1% |
| Clc1cccc(SC2CCNCC2)n1 | -64.7% |
| COc1cc2c(c(OC)c1OC)-c1ccc(OC)c(=O)cc1[C@@H](NC(C)=O)CC2 | -46.1% and -57.8% |
| C[C@@H]1O[C@@H](O[C@@H]2C=C3CC[C@@H]4[C@H](CC[C@]5(C)[C@@H](c6ccc(=O)oc6)CC[C@]45O)[C@@]3(C)CC2)[C@H](O)[C@H](O)[C@H]1O | -87.4% |

| Compound | cell viability activity |
| --- | --- |
| C=C(C)[C@H]1Cc2c(ccc3c2O[C@@H]2COc4cc(OC)c(OC)cc4[C@@H]2C3=O)O1 | -75.8% |
| CN1CCN(c2cccc3[nH]c(=O)oc23)CC1 | -54.8% |
| O=C(C[C@H]1NCCC[C@@H]1O)Cn1cnc2cc(Br)c(Cl)cc2c1=O | -86.5% |
| CC(C)(C)c1cc(C=C(C#N)C#N)cc(C(C)(C)C)c1O | -67.3% |
| C[C@@H]1O[C@@H](O[C@H]2C[C@@H](O)[C@]3(CO)[C@H]4[C@H](O)C[C@]5(C)[C@@H](C6=CC(=O)OC6)CC[C@]5(O)[C@@H]4CC[C@]3(O)C2)[C@H](O)[C@H](O)[C@H]1O | -87.7% and -89.1% |
| Fc1cc(F)c2c(c1)[C@H]1C=CC[C@H]1C(c1cccnc1)N2 (stereo not given in full) | -92.9% and -73.9% |
| N#Cc1cn([C@@H]2O[C@H](CO)[C@@H](O)[C@H]2O)c2ncnc(N)c12 | -89.9% |
| C[C@]12CC[C@H](O)C[C@H]1CC[C@@H]1[C@@H]2CC[C@]2(C)[C@@H](C3=CC(=O)OC3)CC[C@]12O | -86.7% |
| CO[C@H]1C[C@H](O[C@H]2CC[C@@]3(C)[C@H](CC[C@@H]4[C@@H]3CC[C@]3(C)[C@@H](C5=CC(=O)OC5)[C@@H](OC(C)=O)C[C@]43O)C2)O[C@@H](C)[C@@H]1O | -90.4% |
| CC(=O)O[C@H]1C[C@H](O[C@H]2[C@@H](O)C[C@H](O[C@H]3[C@@H](O)C[C@H](O[C@H]4CC[C@@]5(C)[C@H](CC[C@@H]6[C@@H]5C[C@@H](O)[C@]5(C)[C@@H](C7=CC(=O)OC7)CC[C@]65O)C4)O[C@@H]3C)O[C@@H]2C)O[C@H](C)[C@H]1O[C@@H]1O[C@H](CO)[C@@H](O)[C@H](O)[C@H]1O | -89.1% |
| CC[C@@H]1/C=C/C=C/C[C@H](C)[C@H](O)[C@](C)(O)C(=O)[C@H](C)[C@@H](O)[C@H](C)C(=O)[C@H](C)[C@@H](O)[C@H](C)/C=C/C(=O)O[C@H]2[C@@H](C)[C@@H](CC1)O[C@@]1(CC[C@@H](C)[C@@H](C[C@H](C)O)O1)[C@@H]2C | -42.2% |
| O=Cc1cn(Cc2ccc(Cl)cc2)c2ccccc12 | -88.6% |
| C=C1[C@@H](C)[C@H]2[C@H](Cc3ccccc3)NC(=O)[C@]23OC(=O)/C=C/[C@H](O)CCC[C@@H](C)C/C=C/[C@H]3[C@@H]1O | -36.1% |
| Oc1cc(Cl)ccc1Oc1ccc(Cl)cc1Cl | -92.8% |
| O=[N+]([O-])C=Cc1ccc2c(c1)OCO2 | -21% |
| CC(=O)O[C@@]12CO[C@@H]1C[C@H](O)[C@@]1(C)C(=O)[C@H](O)C3=C(C)[C@@H](O)C[C@@](O)([C@@H](OC(=O)c4ccccc4)[C@H]21)C3(C)C | -62.6% |
| C/C(=C\c1csc(C)n1)[C@@H]1C[C@@H]2O[C@]2(C)CCC[C@H](C)[C@H](O)[C@@H](C)C(=O)C(C)(C)[C@@H](O)CC(=O)O1 | -72.3% |
| CC[C@@H](C(=O)[C@@H](C)[C@@H](O)[C@H](C)[C@@H]1O[C@@H]([C@@H](CC)C(=O)O)CC[C@@H]1C)[C@H]1O[C@]2(C=C[C@@H](O)[C@]3(CC[C@@](C)([C@H]4CC[C@](O)(CC)[C@H](C)O4)O3)O2)[C@H](C)C[C@@H]1C | -71.9% |
| CCNC(=O)C[C@@H]1N=C(c2ccc(Cl)cc2)c2cc(OC)ccc2-n2c(C)nnc21 | -59.5% |
| Cc1sc2c(c1C)C(c1ccc(Cl)cc1)=N[C@@H](CC(=O)OC(C)(C)C)c1nnc(C)n1-2 | -61.7% |
